Pf Dd2 growth: blocks in vitro growth of P. falciparum Dd2. 4.3% of 120,000 active. P. falciparum Dd2 growth, SYBR Green, 72 h. Potency, µM (top dose mostly 28.9 µM), without a hit: at the highest dose activity, negative = inhibition, usual class: inhibitors; active means well fitted inhibition curve with a large enough effect;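 further: plate controls were DMSO vehicle for no effect and reference drug for full effect; nearly all actives have a fitted effect of over 65% in size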
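Readout: SYBR Green fluorescence, 485 nm excitation, 535 nm emission, after ~16 h lysis at 37C. Before that, Dd2-infected red cells (2.5% hematocrit) grew 72 h with compound, 29 uM top final concentration.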
* marks the source's active call; other numbers are inactive results; [ ] = remark or other dose. This is one part of a sample in which hits are shown more often than they occur. Potency means the concentration at half of the fitted maximal effect.

What do the screens show for `CCc1noc(-c2cn(C3CCN(C(=O)c4cccc(NC(C)=O)c4)C3)nn2)n1` (stereo not drawn)?
Pf Dd2 growth: inactive

What do the screens show for `CN1[C@H](C(=O)O)C[C@H](C(=O)NCC(C)(C)CO)[C@@H]1c1cccc(F)c1F`?
Pf Dd2 growth: -15%

What do the screens show for `Cc1cccc(C(=O)N2CCC(C(NC(=O)c3ccccc3)C(=O)N3CCCCC3)CC2)c1` (stereo not drawn)?
Pf Dd2 growth: 11µM*

Results for Cc1oc2ccc(O)c(CN3CCCC(C)C3)c2c1C(=O)Nc1ccccc1 (stereo not drawn) ?
Pf Dd2 growth: 0.89µM*

Results for COc1ccc(C(=O)NCCc2ncc(C)n2Cc2ccc(F)cc2)cn1 ?
Pf Dd2 growth: -11%

How did O=C(Cn1nc2n(c1=O)CCCCC2)Nc1ccc(F)c(Cl)c1 do in these assays?
Pf Dd2 growth: -10%

What do the screens show for `CCc1noc(-c2cccn3c(CNC(=O)COc4ccc(F)cc4)nnc23)n1`?
Pf Dd2 growth: 0.71µM*

How did CCc1ccc(CNC(=O)[C@@]23CCCC[C@H]2N(C)C(=O)CC3)cc1 do in these assays?
Pf Dd2 growth: -23%

Results for CN(C)C(=O)c1cccnc1OC1CCN(C(=O)c2cccc(Cl)c2)C1 (stereo not drawn) ?
Pf Dd2 growth: 4%

How did CN1C(=O)C(c2ccccc2)CC12CCN(C(=O)c1ccc(C#N)cc1)CC2 (stereo not drawn) do in these assays?
Pf Dd2 growth: -15%

Results for O=C(Cn1ncc2c([nH]c3ccccc32)c1=O)NCC1CCN(Cc2ccc(F)cc2)CC1 ?
Pf Dd2 growth: inactive

What do the screens show for `COc1ccc(C(=O)N2CCC(n3cc(-c4nc(C)no4)nn3)C2)cc1` (stereo not drawn)?
Pf Dd2 growth: -20%

What do the screens show for `CCn1ncc(N2CCC(NC(=O)c3cc(C)ccc3C)CC2)cc1=O`?
Pf Dd2 growth: 1%

Results for CC(C)C[C@H](CO)NC(=O)C[C@@H]1c2nc(NC(=O)c3ccco3)sc2C[C@@H]2[C@](C)(CO)[C@H](O)CC[C@]21C ?
Pf Dd2 growth: 8.9µM*

What do the screens show for `COc1ccc(C(=O)NC[C@@H]2C=C(C)[C@H](CC(=O)N3CCN(C(C)=O)CC3)C[C@H]2C(C)C)cc1`?
Pf Dd2 growth: -17%

How did CCOc1ccc(C(=O)c2cn(CC(=O)Nc3ccc(Cl)cc3)c3cc4c(cc3c2=O)OCO4)cc1 do in these assays?
Pf Dd2 growth: -9%

Results for O=C(c1ccco1)N1CCC(c2noc(COCC3CC3)n2)CC1 ?
Pf Dd2 growth: -20%

Results for O=C(NC1CCCCC1)c1ccc2c(c1)sc1nc(-c3ccc(F)cc3)cn12 ?
Pf Dd2 growth: -10%

What do the screens show for `COc1ccc(-c2noc(CN(C(=O)c3ccccc3Cl)C(C)C)n2)cc1`?
Pf Dd2 growth: -4%

What do the screens show for `COC(=O)c1ccc([C@@H]2Nc3c(OC)ccc(C)c3[C@@H]3C=CC[C@@H]32)cc1`?
Pf Dd2 growth: 3.2µM*

How did O=C(c1ccccn1)N1CCN(C(=O)c2nnn3c2COC(c2ccccc2)C3)CC1 (stereo not drawn) do in these assays?
Pf Dd2 growth: inactive

What do the screens show for `COc1ccc(C)cc1NC(=O)Cn1ccn2nc(-c3ccccc3)c(CO)c2c1=O`?
Pf Dd2 growth: -23%

What do the screens show for `O=C(NC1CCCCC1)c1cc(Nc2ccccc2)nc2ccccc12`?
Pf Dd2 growth: 2%

Results for CS(=O)(=O)N1CCCCCCNC(=O)[C@@H]2C[C@@H](c3nc(-c4cccnc4)no3)C[C@@H]21 ?
Pf Dd2 growth: inactive

Results for Cc1cc(CNC(=O)c2cc(-c3ccccc3F)cc3c2OCCN3C)no1 ?
Pf Dd2 growth: inactive

Results for Cc1ccc2nc(N3CCN(C(=O)C4CC4)CC3)sc2c1 ?
Pf Dd2 growth: 33%

What do the screens show for `CCS(=O)(=O)N1CCc2nc(N(C)Cc3cccnc3)[nH]c(=O)c2CC1`?
Pf Dd2 growth: 8%[5.79 µM]

How did O=C(Nc1ccc(Cl)cc1)N1CCCC(c2nn(-c3ccc(F)cc3)c(=O)[nH]2)C1 (stereo not drawn) do in these assays?
Pf Dd2 growth: inactive

How did COc1ccc(N2CC(c3noc(-c4ccc(C)cc4C)n3)CC2=O)cc1 (stereo not drawn) do in these assays?
Pf Dd2 growth: 42%

Results for Cc1ccc(O[C@H]2COCC[C@H]2NC(=O)Cc2c(F)cccc2Cl)cn1 ?
Pf Dd2 growth: -5%

What do the screens show for `COc1ccc(C(=O)N[C@@H]2CCC[C@@H]2C(=O)NCCCN2CCOCC2)cc1`?
Pf Dd2 growth: -23%

What do the screens show for `CC[C@@]1(C(=O)O)C[C@H](C(=O)N(C)CCCO)[C@H](c2ccc(OC)cc2)N1C`?
Pf Dd2 growth: -5%

What do the screens show for `O=C1CCN(C(=O)NCCc2ccccc2)CCCCCCN1`?
Pf Dd2 growth: -3%

What do the screens show for `CCc1ccccc1S(=O)(=O)N1CCC2(CC1)CN(C(C)=O)CC2COC` (stereo not drawn)?
Pf Dd2 growth: -29%

Results for Cc1c(CN2C[C@@H](CN(C)CCO)[C@@H](CO)C2)[nH]c2c(Cl)cccc12 ?
Pf Dd2 growth: 13µM*

What do the screens show for `COCCNC(=O)C[C@@H]1C[C@H]2O[C@H](CNCc3ccccc3OC)[C@@H](O)[C@H]2O1`?
Pf Dd2 growth: 15%[44.1 µM]

What do the screens show for `Cc1nc(SCC(=O)Nc2ccc(C)c(Cl)c2)cc(-c2ccccc2)n1`?
Pf Dd2 growth: 2%

What do the screens show for `Cc1cccc(NC(=O)N2CC(C(=O)N(C)C)C3(CCOCC3)C2)c1C` (stereo not drawn)?
Pf Dd2 growth: 0%

How did CC(C)(C)c1ccc(C(=O)Nc2nc3c(s2)C[C@@H]2[C@](C)(CO)[C@H](O)CC[C@@]2(C)[C@@H]3CC(=O)N2CCC(C(N)=O)CC2)cc1 do in these assays?
Pf Dd2 growth: 11µM*

How did Cc1ccccc1Nc1c(-c2c(F)cccc2Cl)nc2ccc(Br)cn12 do in these assays?
Pf Dd2 growth: 10µM*

Results for Cc1nnc([C@H]2CCN(Cc3cc4ccccc4o3)C2)o1 ?
Pf Dd2 growth: inactive

How did Cc1ccc(CNC(=O)C2CCN(c3cnn(Cc4ccccc4)c(=O)c3)C2)o1 (stereo not drawn) do in these assays?
Pf Dd2 growth: inactive

How did Cc1ccc(C(=O)N2CCC(c3c[nH]c4ccccc34)(c3c[nH]c4ccccc34)CC2)cc1 do in these assays?
Pf Dd2 growth: 2µM*

Results for COc1ccc(C(=O)N2CCN3C(=O)c4cc(-c5ccc(Cl)cc5)ccc4NC(=O)[C@@H]3C2)cc1 ?
Pf Dd2 growth: 6.3µM*

Results for COc1ccc(C)cc1NC(=O)Cn1c(-c2ccccc2)nc(C)c(CCO)c1=O ?
Pf Dd2 growth: inactive

How did COc1ccc(-c2cc(N3CCC(NC(=O)Cc4ccc(Cl)cc4)CC3)n[nH]2)cc1 do in these assays?
Pf Dd2 growth: -13%

How did CCN1CCN(Cc2cn(-c3ccccc3F)nc2-c2cc(C)sc2C)CC1 do in these assays?
Pf Dd2 growth: 11µM*

What do the screens show for `CCOc1ccc(C(=O)Nc2ccc3nc(SCCOc4ccccc4)sc3c2)cc1`?
Pf Dd2 growth: -14%

How did CCc1ccc(-n2c(=O)c3cccnc3n2CC(=O)Nc2ccccc2C(F)(F)F)cc1 do in these assays?
Pf Dd2 growth: 11µM*

Results for Cc1cccc(OCC(=O)Nc2nc3c(s2)CC(C(C)(C)C)CC3)c1C (stereo not drawn) ?
Pf Dd2 growth: 16%

Results for O=C(NCCc1csc2nc(-c3ccc(F)cc3)nn12)c1cccc(C(F)(F)F)c1 ?
Pf Dd2 growth: 49%[5.79 µM]

What do the screens show for `CCN1c2cc(C(=O)Nc3cccc(Cl)c3)ccc2C(=O)N2CCCC21` (stereo not drawn)?
Pf Dd2 growth: -17%

Results for COc1ccc(CN2CCNC(=O)C2CC(=O)NCc2ccncc2)cc1OC (stereo not drawn) ?
Pf Dd2 growth: 8%

What do the screens show for `COc1ccc(Br)c2c1-c1nc(NC(=O)c3ccccc3F)sc1C2`?
Pf Dd2 growth: 47%

Results for COc1ccc(S(=O)(=O)N2CCCCC2)cc1C(=O)Nc1cccc(C(F)(F)F)c1 ?
Pf Dd2 growth: inactive
